# Test results: PubChem BioAssay AID725 (NMMLSC, 2007)
# The whole screen tested about 1,300 compounds, of which fewer than 10 were called active. Not all results are given here. A number with no mark means an inactive call. No rule for the calls is given here.
# Biological target: N-formyl peptide receptor 2 (Homo sapiens) (UniProt P25090)
# Assay: FPRL1 fluorescent ligand binding inhibitors, primary screen, selectivity assay for FPR ligand SAR project, cell-based, flow cytometry, HTS counterscreen (AID 725)
# Conditions: FPRL1-expressing cells, hits give high values, concentration not given here
# N-formyl peptide receptor 2 (Homo sapiens), sequence (P25090 whole entry, looked up): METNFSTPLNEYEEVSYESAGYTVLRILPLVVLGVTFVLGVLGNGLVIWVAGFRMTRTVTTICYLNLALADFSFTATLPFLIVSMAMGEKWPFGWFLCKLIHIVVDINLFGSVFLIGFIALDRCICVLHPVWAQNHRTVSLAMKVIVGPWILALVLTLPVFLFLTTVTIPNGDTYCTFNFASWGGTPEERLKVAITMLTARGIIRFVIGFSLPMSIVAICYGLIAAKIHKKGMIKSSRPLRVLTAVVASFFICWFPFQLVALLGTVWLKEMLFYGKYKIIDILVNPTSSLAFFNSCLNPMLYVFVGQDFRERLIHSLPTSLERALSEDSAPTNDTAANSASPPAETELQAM
row,SMILES,inhibition [%]
1,COC(=O)c1c[nH]n2c(=O)c(C(C)C)c(C)nc12,-13.8
2,COc1ccccc1C(CC(=O)NCc1cccs1)n1cccc1 (centres undefined),12
3,O=C1C(=O)N(CCCN2CCOCC2)C(c2ccc(Cl)cc2)/C1=C(\O)c1ccccc1 (centres undefined),6.2
4,COC(=O)c1c(NC(=O)c2cccc(C)c2)sc2c1CCC(C)C2 (centres undefined),-8.1
5,CCCN(C(=O)[C@H]1[C@@H]2C[C@@H]3[C@H]1C(=O)O[C@@H]3C2)c1ccccc1OCC,9.1
6,CCOC(=O)C(CC)Oc1ccc2c(=O)c(-c3ccc(OC)c(OC)c3)c(C(F)(F)F)oc2c1 (centres undefined),7.8
7,CCOC(=O)C1=C(C)N(c2ccc(C)c(C)c2)C(=O)/C1=C\c1ccccc1OC,-8.1
8,CC(C)OC(=O)c1c(NC(=O)C2CCCC2)sc2c1CCCC2,-0.2
9,Cc1onc(-c2c(Cl)cccc2Cl)c1C(=O)NC1CCCCC1,-7.3
10,CCOc1ccc(/C(O)=C2\C(=O)C(=O)N(c3nnc(C)s3)C2c2ccc(Br)cc2)cc1 (centres undefined),1.9
11,CCc1c(C)sc(NC(=O)C2C3C=CC(C3)C2C(=O)O)c1C(=O)OC(C)C (centres undefined),-6
12,CCOc1cc(C2C(C(=O)c3ccco3)=C(O)C(=O)N2CC2CCCO2)ccc1O (centres undefined),0.5
13,CCOC(=O)c1c(NC(=O)c2ccc(OC)cc2)sc(C)c1C,-3.8
14,COc1ccc(C2C(C(=O)c3ccc(C)o3)=C(O)C(=O)N2Cc2cccnc2)cc1OC (centres undefined),2.3
15,O=C(O)CCN1C(=O)C(=O)/C(=C(/O)c2ccccc2)C1c1ccc(Br)cc1 (centres undefined),-4.1
16,COc1cccc(OC)c1C(=O)Oc1ccc2c(=O)c(Oc3ccc4ccccc4c3)c(C(F)(F)F)oc2c1,4.4
17,CN1C(=O)c2ccccc2C(C(=O)N2CCCCC2)C1c1cccs1 (centres undefined),-3.9
18,CCOC(=O)c1sc(N2C(=O)C(=O)/C(=C(/O)c3ccccc3)C2c2ccc(O)c(OC)c2)nc1C (centres undefined),0.2
19,Cc1cccc(N2C(=O)CSC2c2cccc(F)c2)c1 (centres undefined),-31.8
20,CCc1ccc(Oc2c(C(F)(F)F)oc3cc(OCC(=O)OC4CCCCC4)ccc3c2=O)cc1,1.4
21,CCOC(=O)c1c(NC(=O)c2ccccc2C(=O)O)sc(C)c1C,-6.4
22,NC(=O)c1c(NC(=O)C2CC3CCC2C3)sc2c1CCCC2 (centres undefined),9
23,CCN1C(=O)C(=C2CCCC2)N(CC)C1=O,8

row,SMILES,inhibition [%]
1,CCOC(=O)c1c(NC(=O)c2ccc(Cl)cc2)sc2c1CCC(C)C2 (centres undefined),-4.7
2,CCC(=O)Oc1ccc2c(C)c(Cc3ccccc3)c(=O)oc2c1C,-5.7
3,COc1ccc(OC)c(C2SCCN2S(=O)(=O)c2ccc(C)cc2)c1 (centres undefined),6.1
4,CCOC(=O)c1c(NC(=O)c2ccc(Br)cc2)sc(C)c1C,9.7
5,CCN(CC)C(=O)c1c(NC(=O)c2cccc(C)c2)sc2c1CCCCC2,0.5
6,COc1ccc(C2/C(=C(\O)c3ccccc3)C(=O)C(=O)N2CCN2CCOCC2)cc1 (centres undefined),0.4
7,COc1ccc(CN2CCc3c(c(=O)n4ncc(C(=O)O)c4n3C)C2)cc1,-3.9
8,O=C(c1ccc(F)cc1)N(Cc1ccco1)Cc1ccccc1Cl,-1.7
9,CCOC(=O)c1c(NC(=O)C2C3CCC(O3)C2C(=O)O)sc2c1CCC(CC)C2 (centres undefined),0.3
10,Cc1ccc(S(=O)(=O)NC(CC(=O)O)c2cccc(Cl)c2)c(C)c1 (centres undefined),-6.5
11,O=C1C(=O)N(Cc2cccnc2)C(c2ccc(F)cc2)/C1=C(\O)c1ccccc1 (centres undefined),6.7
12,Cc1ccc(C2/C(=C(\O)c3ccccc3)C(=O)C(=O)N2CCN2CCNCC2)cc1 (centres undefined),7.6
13,O=C1C(=O)N(CCN2CCOCC2)C(c2ccco2)/C1=C(\O)c1ccc(F)cc1 (centres undefined),5.5
14,Cc1onc(-c2ccccc2Cl)c1C(=O)NC1CCCCC1,4.7
15,CN(C)c1ccc(C2C(C(=O)c3ccco3)=C(O)C(=O)N2CC2CCCO2)cc1 (centres undefined),-0.8
16,COC(=O)c1c(NC(=O)c2ccc(F)cc2)sc2c1CCC2,-10.9
17,CCOc1ccc(C2/C(=C(/O)c3ccccc3)C(=O)C(=O)N2CC(C)O)cc1 (centres undefined),-1.6
18,CCCCCCN1C(=O)C(=O)/C(=C(\O)c2ccccc2)C1c1ccc(C(C)C)cc1 (centres undefined),-2.5
19,O=C(CCCC(=O)c1ccccc1)Nc1cc(F)ccc1F,-27.4
20,CCOc1ccccc1C1C(C#N)=C(SC)NC(=O)C1C(=O)OC (centres undefined),7.1
21,C=CCOc1ccccc1/C=C1/C(=O)NN(c2ccc(C)c(Cl)c2)C1=O,-5.7
22,CCOC(=O)c1c(NC(=O)c2cccs2)sc2c1CCC(C(C)(C)C)C2 (centres undefined),-4.5
23,Cc1cc(=O)n2[nH]cc(C(=O)O)c2n1,-16.5

row,SMILES,inhibition [%]
1,Cc1ccc(N2C(=O)CSC2c2ccccc2F)cc1C (centres undefined),-4.3
2,C=CCN1C(=O)C2(/C(=C(/O)c3ccc(C)cc3)C(=O)C(=O)N2CC2CCCO2)c2ccccc21 (centres undefined),0.9
3,O=C(Nc1cccc(C(=O)N(Cc2ccccc2)Cc2ccccc2)c1)[C@@H]1[C@H]2C[C@H]3[C@@H]1C(=O)O[C@H]3C2,3.8
4,CCOC(=O)c1c(NC(=O)c2ccccc2Cl)sc2c1CCC2,0
5,Cc1cc(C)cc(N2C(=O)CSC2c2ccccc2Br)c1 (centres undefined),-7.5
6,CC(c1cccs1)N(Cc1ccco1)C(=S)Nc1ccccc1Cl (centres undefined),10.4
7,CC(C)c1ccc(C2/C(=C(\O)c3ccccc3)C(=O)C(=O)N2c2nc3ccccc3s2)cc1 (centres undefined),0
8,Cc1onc(-c2c(Cl)cccc2Cl)c1C(=O)N1CCCCCC1,-6.1
9,Cc1cccc(C(=O)N(Cc2ccco2)Cc2ccccc2F)c1,14.7
10,COC(=O)c1c(NC(=O)c2ccc(F)cc2)sc(C)c1C,-4.9
11,O=C1C(=O)N(c2cccc(C(F)(F)F)c2)C(c2ccccc2[N+](=O)[O-])/C1=C(\O)c1ccccc1 (centres undefined),-1.4
12,O=C(C(c1ccccc1)N1Cc2ccccc2C1=O)N1CCCCCC1 (centres undefined),1.9
13,CCCCn1c(=O)c2oc3ccccc3c2n(Cc2cccc(C)c2)c1=O,-15.7
14,COC(=O)c1ccc(-c2ccco2)n1CC(=O)Nc1c(C)cc(C)cc1C,-13.6
15,Cc1cc(C)c(NC(=O)CSc2nncn3c2cc2occc23)c(C)c1,12
16,CCCOc1ccc(/C(O)=C2\C(=O)C(=O)N(CCN3CCOCC3)C2c2ccc(C(C)C)cc2)cc1C (centres undefined),-8.4
17,COc1ccc(C2C(C(=O)c3cccs3)=C(O)C(=O)N2Cc2cccnc2)cc1OC (centres undefined),-3.8
18,CC1CCN(Cn2nc(-c3ccco3)n(-c3ccccc3)c2=S)CC1,6.9
19,CCOC(=O)Cc1c(C)nc2c(C#N)c(C)[nH]n2c1=O,5.1
20,CC(C)CCN(Cc1ccco1)C(=O)c1noc2c1CCCC2,-3
21,Cc1cc(C)cc(N2C(=O)CSC2c2c(F)cccc2Cl)c1 (centres undefined),-8.8
22,CCc1c(C)nc2c(-c3ccc(OC)c(OC)c3)c(C)[nH]n2c1=O,-1.3
23,O=c1c(-c2cccc(Cl)c2)c(C(F)(F)F)oc2c(CN3CCOCC3)c(O)ccc12,3.4

row,SMILES,inhibition [%]
1,CN(C)CCN1C(=O)C(O)=C(C(=O)c2cc3ccccc3o2)C1c1cccc(Oc2ccccc2)c1 (centres undefined),1.3
2,Cc1cccc(C(=O)N2c3ncnn3C(c3ccccc3)CC2c2ccccc2)c1 (centres undefined),-15.7
3,CCN(C(=O)c1noc2c1CC(C)CC2)c1cccc(C)c1 (centres undefined),-9.6
4,O=C1C(=O)N(CCc2c[nH]c3ccccc23)C(c2cccnc2)/C1=C(/O)c1ccc(Cl)cc1 (centres undefined),-0.1
5,Cc1cc(C)cc(N2C(=O)N(c3ccccc3Cl)C3CS(=O)(=O)CC32)c1 (centres undefined),2.6
6,CCOC(=O)c1cc(C(C)C)sc1NC(=O)CCCC(=O)O,-4.7
7,Cc1cc(C)c(NC(=O)CSc2nncn3c2cc2oc(C)cc23)c(C)c1,13.3
8,COc1ccc(C2C(C(=O)c3ccco3)=C(O)C(=O)N2c2nnc(C)s2)cc1OC (centres undefined),1.1
9,CCN(CC)Cc1c(O)ccc2c(=O)c(-c3ccc(OC)c(OC)c3)c(C(F)(F)F)oc12,-8.6
10,COc1cc(C)nc(N(CCC(C)C)S(=O)(=O)c2ccc(C)cc2)n1,-7.7
11,CCc1nn(Cc2ccccc2F)c(=O)c2cc3cc(C)ccc3n12,-0.2
12,O=C1C(=O)N(c2ccc(Br)cc2)C(c2ccc(Br)cc2)/C1=C(/O)c1ccccc1 (centres undefined),0.2
13,CCN(CC)C(=O)c1c(NC(=O)c2ccccc2F)sc2c1CCC(C)C2 (centres undefined),2.2
14,Cc1ccc(C(=O)O)cc1NC(=O)C1C2CCC(C2)C1C(=O)O (centres undefined),3.8
15,CCc1cc2c(=O)c(-c3nc4ccccc4s3)c(C)oc2c(CN2CCCCC2)c1O,-7.2
16,CCOC(=O)c1c(NC(=O)c2ccccc2C)sc2c1CCC(CC)C2 (centres undefined),-9.3
17,CN1C(=O)c2ccccc2C(C(=O)N2CCCC2)C1c1cccs1 (centres undefined),-3
18,CCCCn1c(=O)c2c(nc3n2CCN3Cc2ccco2)n(C)c1=O,-0.5
19,O=c1c(-c2ccc(Cl)cc2)c(C(F)(F)F)oc2c(CN3CCCCC3)c(O)ccc12,2.2
20,Cc1ccc(C2CC(c3ccccc3)n3ncnc3N2C(=O)c2ccccc2)cc1 (centres undefined),-21.4
